The whole screen tested about 48,000 compounds, of which about 13,000 (27%) showed an effect of 50% or more. Some of the results follow.

For this test, the system named is Wolbachia pipientis. The test can be described thus: Anti-Wolbachia Cell-Based Screen. On the set-up: scale not given: in the data most compounds retested in dose-response had high values. The settings on record: 5 µM. It is filed as functional.
For the compound `CCN(C)CC1CCN(C(=O)NCCC2Cc3ccccc3C2)C1` (stereo not drawn), the “Percent Effect” value is given as -23.1%.
For the compound `Cc1ccc(CN2C[C@H]3C[C@H](C(=O)NCc4cccnc4)[C@@H](C2)O3)o1`, the “Percent Effect” value is listed as -11.22%.
The figure for `Cc1ccc(CN(C)Cc2nc3c(cnn3C)c(=O)[nH]2)c(C)c1` is 10.63%.
The figure for `Cc1cc(C)n(-c2cncc(N3CCN(C(=O)C(C)C)CC3)n2)n1` is -1.845%; for `Cc1nc2n(n1)CCN(S(=O)(=O)c1ccc(OC(F)(F)F)cc1)C2` it is -10.24%.
Regarding `CCn1nccc1CNC(=O)Cn1cc2c(n1)c(C)nn2C(C)C`, the “Percent Effect” value is reported as 116.7%.
Then `O=C(CC1CCN(c2ncnc3cccc(F)c23)CC1)N1CCCC1`, with 7.525%; and `Cc1noc(C)c1CC(=O)N1CCCC(c2noc(C(C)C)n2)C1` (stereo not drawn), with -25.9%; and `c1ccc(CCCN2CCN(CCn3cncn3)CC2)cc1`, with 3.655%.
As to `CNS(=O)(=O)c1ccc(CNC(=O)c2c(C)oc(C)c2C)cc1`, the “Percent Effect” value is 84.51%.
For the compound `CNc1nc(C(=O)N2CCCn3nc(C(=O)N4CCCC4)cc3C2)cs1`, the “Percent Effect” value is reported as 132.4%.
The figure for `CN(Cc1nc(-c2cccnc2)no1)C(=O)c1c2c(nn1C)CCCC2` is -6.1%; for `CC(C(=O)NCc1ccc(-n2cncn2)nc1)S(C)(=O)=O` (stereo not drawn) it is -11.84%.
With `COc1cccc(CCNC(=O)NC(C)C)c1O`, the “Percent Effect” value is recorded as -0.2442%.
Consider `CN(C)C(=O)CS(=O)(=O)Cc1ccn(-c2cccc(F)c2)n1`, for which the “Percent Effect” value is listed as 3.991%.
Consider `OC1COCCN(Cc2cccc(N3CCOCC3)c2)C1` (stereo not drawn), for which the “Percent Effect” value was -7.923%.
With `COc1cc(CNC(=O)C2CC(=O)N(C(C)C)C2)ccn1` (stereo not drawn), the “Percent Effect” value is recorded as -0.8085%.
For the compound `N#CCCN(CC1CCOC1)Cn1ccc(-c2ccsc2)n1` (stereo not drawn), the “Percent Effect” value is -9.852%.
Then `CS(=O)(=O)NCc1cn2c(n1)CN(Cc1cccnc1)CC2.O=C(O)C(F)(F)F.O=C(O)C(F)(F)F`, with 116.6%.
On to `COCCOc1ncccc1C(=O)N1CCCC(n2ccnc2C)C1` (stereo not drawn), for which the “Percent Effect” value is listed as 113.9%.
Take `CC(C)CCc1nc(CN2CCOC(Cn3cncn3)C2)cs1` (stereo not drawn): the “Percent Effect” value was 124.3%.
As to `COc1ccc(F)c(CN2CCCC3(CCN(C(=O)CSC)C3)C2)c1` (stereo not drawn), the “Percent Effect” value was -11.54%.
Then `O=C(O)C(F)(F)F.O=C1CC2(CCCCN2CC2CC2)CN1c1ccccc1` (stereo not drawn), with -2.383%; and `O=C(NCC(F)(F)F)C1CCC(=O)N(C2CCCC2)C1` (stereo not drawn), with 11.17%; and `COCCN1CCC(CNC(=O)Nc2ccc(SC(F)(F)F)cc2)C1` (stereo not drawn), with -1.712%.
With `Cn1cnnc1-c1cncc(NCc2ccccc2Br)c1`, the “Percent Effect” value was found to be 9.077%.
For `O=C(c1ccco1)N1CCC2(CCCN(c3ncc(F)cn3)C2)C1` (stereo not drawn), the “Percent Effect” value is reported as 95.74%.
The figure for `CC(C)(C(=O)NCc1ccccc1F)n1cc(Br)cn1` is 10.35%; for `CN(C)Cc1noc2c1CN(Cc1ccsc1)CC2.O=C(O)C(F)(F)F.O=C(O)C(F)(F)F` it is -7.7%.
The figure for `CC(C)(CNC(=O)C1(c2cccc(Br)c2)CCOCC1)C(=O)O` is -13.82%.
For the compound `O=C(O)c1cncc(Cc2cccc(F)c2)c1`, the “Percent Effect” value was found to be 136.9%.
On to `CC(C)c1n[nH]c(C(=O)Nc2cc[nH]n2)c1Br`, for which the “Percent Effect” value was -7.047%.
Regarding `CCN(C)C(C(=O)Nc1ccc2c(c1)CCC(=O)N2)c1ccccc1` (stereo not drawn), the “Percent Effect” value is reported as 0.8734%.
Consider `CC(C)NC(=O)N1CC(=O)c2sc(Nc3ccc(C#N)cc3)nc2C1`, for which the “Percent Effect” value is on record as 104.4%.
Then `Cc1nc(CCNC(=O)NC2CCCN(c3ncccn3)C2)cs1` (stereo not drawn), with 107.1%.
For `C[C@@H]1CN(C(=O)c2ccccc2F)C[C@]12CCN(CCN(C)C)C2=O`, the “Percent Effect” value was 90.27%.
The figure for `Cc1ncsc1CCC(=O)NCc1csc(N2CCCC2)n1` is 13.92%.
Regarding `COc1ccc(-c2cc(-c3nc(CN4CCN(C)CC4)no3)[nH]n2)cc1`, the “Percent Effect” value is given as -0.5802%.
Then `CN(Cc1nccn1CC(F)(F)F)C(=O)c1cccc(N(C)C)c1`, with 107.5%; and `CCOC(=O)N1CCC2(CCCN(C3CCOCC3)C2=O)C1` (stereo not drawn), with 112%.
Consider `O=C(NCc1cccnc1)C1=NOC2(CCN(C(=O)N3CCCC3)C2)C1.O=C(O)C(F)(F)F` (stereo not drawn), for which the “Percent Effect” value was -7.099%.
Consider `O=C(NCCNc1cnccn1)N1CCN(Cc2cccnc2)CC1`, for which the “Percent Effect” value came to 1.12%.
As to `COC(=O)C1CCN(C(=O)c2ccc(NS(C)(=O)=O)c(C)c2)CC1`, the “Percent Effect” value is -4.777%.
As to `COC[C@@]12CCC[C@@H]1CN(C(=O)COc1ccccc1OC)C2`, the “Percent Effect” value is listed as 104.3%.
The figure for `O=C(NCC(Cc1cccc(F)c1)N1CCCC1=O)c1ccccc1` (stereo not drawn) is -3.129%; for `Cc1ccc(CSc2nc(N)cc(NCCS(=O)(=O)N(C)C)n2)cc1` it is 94.01%.
Then `Cc1nn(C)c(Oc2ccc(Cl)cc2)c1CN1CCC(CN)C1` (stereo not drawn), with -7.014%.
On to `OCCNc1cc(-c2ccccc2)ncn1`, for which the “Percent Effect” value came to 107.4%.
For the compound `CC(C)(C)OC(=O)N1CCC(NC2CCS(=O)(=O)C2)CC1` (stereo not drawn), the “Percent Effect” value is -18.26%.
Turning to `CN(C)c1nccc(C2CN(c3ccccc3)CCO2)n1` (stereo not drawn), the “Percent Effect” value worked out at 99.49%.
For `O=C(CN1CCS(=O)(=O)CC1)NCc1ccccc1F`, the “Percent Effect” value was determined as -2.021%.
The figure for `CCC(C(=O)NCc1noc(Cc2cccs2)n1)n1cccn1` (stereo not drawn) is -1.383%; for `CCc1cc(-c2ccnc3c2ccn3C)nc(N2CCOCC2)n1` it is 67.54%.
On to `COC(=O)CCC(=O)N(C/C=C/c1ccccc1)CCO`, for which the “Percent Effect” value is given as -11.86%.
The figure for `COCc1nccc(C2CCCN(Cc3ccc(C#N)cc3)C2)n1` (stereo not drawn) is -15.32%; for `O=C(c1ccccn1)N1C[C@@H]2CC[C@H](C1)N(C(=O)CCc1cccs1)C2` it is -9.254%.
Take `COc1ccc(C(C)NC(=O)NCCCn2cncn2)cc1F` (stereo not drawn): the “Percent Effect” value is on record as 3.932%.
For the compound `Cc1cc(C)c2[nH]c(=O)c(CN3CCC(O)(CN(C)C)C3)cc2c1` (stereo not drawn), the “Percent Effect” value was -2.791%.
The figure for `O=C(CN1C(=O)CCNC1=O)N1CCC(c2ccc(F)cc2)C1` (stereo not drawn) is -18.18%; for `CCc1ncc2c(n1)CN(CC1CCCCO1)CC2` (stereo not drawn) it is -28.59%.
Then `CCN1CCN(C2CCN(Cc3nc4ccccc4o3)CC2)C1=O`, with -0.2621%.
As to `CCS(=O)(=O)N1CCC2(CCCN(Cc3ccc(F)c(F)c3)C2=O)C1` (stereo not drawn), the “Percent Effect” value was -34.42%.
`O=C(NCC1OCCc2cn(CC3CCOCC3)nc21)c1ccsc1.O=C(O)C(F)(F)F` (stereo not drawn): the “Percent Effect” value was -9.912%.
Consider `COc1cc(C(=O)N(C)Cc2nccn2CC(F)(F)F)ccc1C`, for which the “Percent Effect” value is 111.1%.
Regarding `Cn1ccc(NCc2cc3cc(F)ccc3o2)n1`, the “Percent Effect” value is on record as 107%.
In the case of `Nc1nc(CNc2nccc(CCC(F)(F)F)n2)cs1`, the “Percent Effect” value came to 0.6104%.
On to `CCCS(=O)(=O)NC(=O)c1sc(C2CCCC2)nc1C`, for which the “Percent Effect” value was -2.065%.
The figure for `CN(C)Cc1cn2c(n1)CN(C1CCOC1)CC2` (stereo not drawn) is 93.96%.
The figure for `Cn1nccc1CNC(=O)CCn1nc(C(F)(F)F)c(Cl)c1C1CC1` is 93.44%; for `CC(C)Cc1cc(CNc2nc(-c3cccnc3)nc3c2CNC3)no1` it is 13.84%.
The figure for `Cc1ccc(-c2n[nH]cc2CNCC2CCN(CC(F)(F)F)C2)o1.Cl` (stereo not drawn) is -7.389%; for `CCCc1nc(C)c(CNc2nc(C)nc3onc(C)c23)s1` it is 18.49%; for `Cc1ccc([C@@H]2CN(S(=O)(=O)Cc3ccccc3)C[C@H]2N(C)C)cc1` it is 2.624%.
Take `O=C(CC1CC1)N[C@@H]1CN(Cc2ccc(F)cc2)C[C@@H]2CCCO[C@@H]21.O=C(O)C(F)(F)F`: the “Percent Effect” value is listed as -7.276%.
In the case of `O=C(NCC1CCCO1)c1cc(COc2ccccc2F)[nH]n1` (stereo not drawn), the “Percent Effect” value is on record as -5.725%.
Then `COc1cccc(S(=O)(=O)CCNCCn2cccn2)c1`, with 2.314%.
Then `COCCC(=O)N1CCC(c2ccc3c(NC(C)C)n[nH]c3n2)C1` (stereo not drawn), with 74.92%.
The figure for `O=C(CCc1cccnc1)N1CCCC(n2cncn2)C1` (stereo not drawn) is -7.114%; for `Cc1ncc(S(C)(=O)=O)c(N2CCCCCC2)n1` it is 3.738%.
Take `COCc1cc(N(C)Cc2c(C)nn(C)c2C)n2nccc2n1`: the “Percent Effect” value is 12.12%.
The figure for `c1cc(CNCC2Cn3nncc3CO2)ccn1` (stereo not drawn) is 7.838%; for `CNS(=O)(=O)CC(=O)N(Cc1c(F)cccc1Cl)C1CC1` it is -9.118%.
Consider `COCc1ccccc1C(=O)N1CCCC(n2nc(C)cc2C)C1` (stereo not drawn), for which the “Percent Effect” value stood at 4.248%.
With `CC1CN(c2ccc(C#N)cn2)CCN1c1ccc2nncn2n1` (stereo not drawn), the “Percent Effect” value is reported as -4.12%.
In the case of `Cc1cc(CNc2ccc(CC(=O)N(C)c3ccccc3)cc2)no1`, the “Percent Effect” value amounted to -7.262%.
On to `CCn1c(CN(C)C(=O)c2ccc(N(C)C)nc2)nc2ccccc21`, for which the “Percent Effect” value was -11.95%.
For the compound `Cc1ccc(N2CCCC3(CCN(C(=O)C4CC4)C3)C2)nn1` (stereo not drawn), the “Percent Effect” value is 2.415%.
As for `CNC(=O)COc1ccccc1CNC1CCc2ncnn2C1` (stereo not drawn), the “Percent Effect” value is on record as -1.235%.
On to `Cc1cccc(NC2CCN(C(=O)Nc3cc(F)ccc3F)CC2)n1`, for which the “Percent Effect” value is given as 100.1%.
Take `CCS(=O)(=O)N1CCCC2(CCCN2C(=O)c2cn(C)cn2)C1` (stereo not drawn): the “Percent Effect” value came out at 0.7731%.
Turning to `CCn1cc(S(=O)(=O)N2CCN(S(=O)(=O)c3ccc(Br)s3)CC2)c(C)n1`, the “Percent Effect” value stood at 110.7%.
Turning to `COCC(=O)N1CCc2ccc(=O)n(Cc3csc(C)n3)c2CC1.O=C(O)C(F)(F)F`, the “Percent Effect” value was -6.118%.
Then `CN1CCN(Cc2cnn(-c3ccccc3Cl)c2)[C@H]2CS(=O)(=O)C[C@H]21`, with 2.085%.
With `O=C(NCCN1CCOC1=O)c1ccc2sccc2c1`, the “Percent Effect” value was determined as -4.154%.
Take `COc1ccc(C2C3=C(CCCC3=O)Nc3nc(SC)nc(N)c32)cc1` (stereo not drawn): the “Percent Effect” value is on record as 12.57%.
On to `CCn1nnnc1-c1cccc(NC(=O)CCOC(C)C)c1`, for which the “Percent Effect” value is 1.671%.
In the case of `CCO[C@@H]1CN(S(=O)(=O)c2cn(C)cn2)[C@@H]2CCCO[C@@H]21.O=C(O)C(F)(F)F`, the “Percent Effect” value stood at -6.587%.
Then `Cc1ccccc1OCCC(=O)N1CCCC(n2cncn2)C1` (stereo not drawn), with -9.445%.

For the origin of these results see ChEMBL document CHEMBL3988442, “University of Dundee, Small-Polar-MMV Screening Library” (2021).
